Measured values taken from PubChem BioAssay.
The other results are listed elsewhere or left out. Activity calls are given as the source filed them.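 Rule for the calls, unless noted: active = current increase at least 3 SD of the untreated controls above them in both duplicate recordings; inactive = the rest.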

Target: Potassium voltage-gated channel subfamily KQT member 2 (Rattus norvegicus) (UniProt O88943)
Assay: potentiators of retigabine-insensitive KCNQ2 W236L, mechanism study for KCNQ2 potentiator project, cell-based, rat KCNQ2 W236L, CHO, automated patch clamp (AID 2558)
Conditions: at 25 µM; outcome: automated patch clamp current

Chain of Potassium voltage-gated channel subfamily KQT member 2 (Rattus norvegicus) (O88943 whole entry W236L, looked up): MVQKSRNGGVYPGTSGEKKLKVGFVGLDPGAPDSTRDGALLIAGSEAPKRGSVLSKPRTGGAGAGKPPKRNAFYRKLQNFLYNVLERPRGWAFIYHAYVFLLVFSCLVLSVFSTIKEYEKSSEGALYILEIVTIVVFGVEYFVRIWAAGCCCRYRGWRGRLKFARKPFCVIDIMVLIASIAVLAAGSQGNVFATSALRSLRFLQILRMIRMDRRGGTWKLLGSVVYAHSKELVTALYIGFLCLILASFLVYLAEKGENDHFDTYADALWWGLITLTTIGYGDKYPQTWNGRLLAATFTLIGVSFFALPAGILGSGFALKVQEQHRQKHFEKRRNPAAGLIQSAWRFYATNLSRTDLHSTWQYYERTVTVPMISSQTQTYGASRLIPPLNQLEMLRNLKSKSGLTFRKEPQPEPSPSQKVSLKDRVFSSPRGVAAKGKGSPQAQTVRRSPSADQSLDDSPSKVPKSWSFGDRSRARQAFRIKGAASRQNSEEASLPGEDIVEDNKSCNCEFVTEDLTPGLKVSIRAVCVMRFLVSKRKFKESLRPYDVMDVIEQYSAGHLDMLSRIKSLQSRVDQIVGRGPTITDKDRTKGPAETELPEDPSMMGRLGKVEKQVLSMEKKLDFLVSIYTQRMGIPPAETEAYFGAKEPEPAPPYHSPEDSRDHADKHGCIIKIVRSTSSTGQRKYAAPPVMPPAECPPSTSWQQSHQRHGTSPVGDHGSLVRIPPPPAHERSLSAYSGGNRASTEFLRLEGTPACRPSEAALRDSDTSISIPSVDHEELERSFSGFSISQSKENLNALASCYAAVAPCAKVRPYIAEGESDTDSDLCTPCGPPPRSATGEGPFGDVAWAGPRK

Compound | outcome | current increase over 3SD of negative controls (%), active compounds read high
Cc1[nH]n(-c2cccc(Cl)c2)c(=O)c1/C=N/n1c(C)nc2ccccc2c1=O | inactive | –
O=C(NCc1ccc2c(c1)OCO2)C12CC3CC(CC(C3)C1)C2 | inactive | –
Cc1ccc(CS(=O)(=O)c2ncc(Cl)c(C(=O)Nc3nnc(C)s3)n2)cc1 | – | 48.4% (active)
CCn1c(O)c(N=NC2=NC(=O)CS2)c2cc(C)ccc21 | inactive | –
Cc1cccc(NC(=O)CSC(N)=O)c1C | inactive | –
O=C(NCc1ccc2c(c1)OCO2)c1ccc(Cl)s1 | inactive | –
Cc1ccc(NC(=O)C2CC2c2ccccc2)cc1 (stereo not given) | inactive | –
N#Cc1c(-c2ccccc2)nc(SCc2cccc(C(F)(F)F)c2)[nH]c1=O | inactive | –
CCn1c2ccccc2c2cc(NC(=O)CNC)ccc21 | inactive | –
CCOC(=O)c1c(NC(=S)NC)sc2c1CCCC2 | inactive | –
Cc1cccc(NC(=O)c2nc(S(=O)(=O)Cc3ccccc3)ncc2Cl)c1 | inactive | –
CC(NC(=O)Nc1ccccc1)c1ccccc1 (stereo not given) | inactive | –
Cc1ccc(/C=N/NC(=O)c2cc3ccccc3cc2O)o1 | inactive | –
CSc1nnc(NC(=O)c2nc(S(=O)(=O)Cc3ccc(C)cc3)ncc2Cl)s1 | – | 23.1% (active)
CC1=C/C(=N\OS(=O)(=O)c2ccccc2)C=CC1=O | inactive | –
O=C(Nc1ccc(Oc2ccccc2)cc1)c1ccco1 | – | 9.43% (active)

Compound | outcome | current increase over 3SD of negative controls (%), active compounds read high
C/C(=N\NC(=O)c1ccoc1C)c1ccccc1O | inactive | –
CCc1ccc(NC(=O)C(=O)NNC(=O)c2cccs2)cc1 | inactive | –
COc1cccc(NC(=O)C2C(c3ccccc3)C2(Cl)Cl)c1 (stereo not given) | inactive | –
CS(=O)(=O)c1sc(C(=O)NC(=S)Nc2ccc(OC(F)(F)F)cc2)c2c1C=CCC2 | inactive | –
CCOC(=O)c1sc(=S)n2c1[nH]c(=O)c1ccc(C(=O)OC)cc12 | inactive | –
CCCc1nc2sc3c(c2c(=O)n1NC(=O)CCCl)CCCC3 | inactive | –
CCn1c(=S)[nH]c2sc3c(c2c1=O)CCCCC3 | inactive | –
S=C(NCc1ccc(Cl)cc1)NC12CC3CC(CC(C3)C1)C2 | inactive | –
COc1ccc(NC(=O)/C(Cl)=C(/Cl)S(=O)Cc2ccc(C)cc2)cn1 (stereo not given) | inactive | –
CCC1(C)Cc2c(sc3nnn(CC(=O)Nc4ccc(Cl)cc4)c(=O)c23)CO1 (stereo not given) | inactive | –
FC(F)(F)c1cccc(NC(=S)Nc2cccc(Cl)c2)c1 | inactive | –
COc1ccc(C(=O)Nc2ncc3c(n2)-c2ccccc2CC3)cc1 | inactive | –
CC(NC(=O)Nc1cccc([N+](=O)[O-])c1)c1ccc2c(c1)OCO2 (stereo not given) | inactive | –
Oc1c(Cl)cc(Cl)cc1/C=N/c1ncn[nH]1 | inactive | –
CCC1(C)Cc2c(sc3[nH]c(=S)n(Cc4ccccc4)c(=O)c23)CO1 (stereo not given) | inactive | –
Cc1cccc(NC(=S)NC(=O)c2ccc(Br)o2)c1 | inactive | –

Target: Short transient receptor potential channel 4 (Mus musculus) (UniProt Q9QUQ5)
Sequence (Q9QUQ5 whole entry, looked up): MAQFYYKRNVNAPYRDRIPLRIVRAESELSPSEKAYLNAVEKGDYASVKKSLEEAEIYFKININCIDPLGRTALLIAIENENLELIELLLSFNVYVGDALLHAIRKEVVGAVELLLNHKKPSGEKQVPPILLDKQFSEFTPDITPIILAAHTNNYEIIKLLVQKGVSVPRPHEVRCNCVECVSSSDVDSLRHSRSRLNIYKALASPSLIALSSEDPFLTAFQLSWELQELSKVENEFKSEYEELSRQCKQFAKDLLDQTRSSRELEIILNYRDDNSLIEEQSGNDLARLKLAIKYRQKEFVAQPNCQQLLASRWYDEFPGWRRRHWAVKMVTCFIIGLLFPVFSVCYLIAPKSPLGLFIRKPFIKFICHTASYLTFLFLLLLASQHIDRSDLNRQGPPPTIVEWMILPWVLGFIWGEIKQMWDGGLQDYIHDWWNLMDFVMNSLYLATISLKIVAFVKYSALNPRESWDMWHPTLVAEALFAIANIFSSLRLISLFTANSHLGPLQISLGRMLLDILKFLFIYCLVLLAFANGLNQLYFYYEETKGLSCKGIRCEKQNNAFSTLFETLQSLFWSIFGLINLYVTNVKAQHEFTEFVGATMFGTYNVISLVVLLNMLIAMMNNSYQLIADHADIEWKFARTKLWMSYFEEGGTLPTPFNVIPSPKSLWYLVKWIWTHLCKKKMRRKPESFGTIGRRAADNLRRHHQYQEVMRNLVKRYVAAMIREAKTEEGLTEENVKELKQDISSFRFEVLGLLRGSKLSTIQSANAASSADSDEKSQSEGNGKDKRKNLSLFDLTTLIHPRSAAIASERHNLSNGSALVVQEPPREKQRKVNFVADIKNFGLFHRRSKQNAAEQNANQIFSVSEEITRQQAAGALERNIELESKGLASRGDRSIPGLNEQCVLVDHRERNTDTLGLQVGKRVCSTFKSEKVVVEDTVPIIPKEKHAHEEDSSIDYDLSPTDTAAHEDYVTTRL
Assay: mouse TRPC4 membrane potential modulation by TRPC6 hits, confirmation, selectivity assay for TRPC6 inhibitor project, cell-based, second specificity screen, HEK293 TRPC4/mu-opioid (AID 2776;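 active = compounds whose fluorescence signal differed from control wells by over 3 SD, either direction, in both duplicate plates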)
Conditions: HEK293 TRPC4/MOR, membrane potential dye fluorescence, at 10 µM, channel activated by saturating DAMGO dose; active compounds read high

Compound | inhibition | outcome
O=C(NC(Nc1nc2ccc([N+](=O)[O-])cc2s1)(C(F)(F)F)C(F)(F)F)c1ccccc1 | 45% (active) | –
N=c1c2c(-c3ccccc3)c(-c3ccccc3)n(Cc3ccccc3)c2ncn1CCCO | – | inactive
Cc1ccc2nc(C)c3c(c2c1)N(c1ccccc1)CC3 | 32% (active) | –
Cc1cc2oc3ccc(NCCC4CCCN4C)cc3c(=O)c2cc1C (stereo not given) | 63% (active) | –

Test system: transient receptor potential cation channel C4 (TRPC4), mouse
Assay: mouse TRPC4 modulation by TRPC6 hits, confirmation, selectivity assay for TRPC6 inhibitor project, cell-based, HEK293 TRPC4/mu-opioid, membrane potential dye (AID 2777;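 active = rise or fall in signal beyond 3 SD of buffer-only wells in both replicate plates, either sign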;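 note: integrated kinetic ratio of fluorescence range over baseline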)
Conditions: membrane potential fluorescence, at 10 µM

Compound | activity change, negative = inhibition | outcome
O=C(NC(Nc1nc2ccc([N+](=O)[O-])cc2s1)(C(F)(F)F)C(F)(F)F)c1ccccc1 | 60.8% (active) | –
N=c1c2c(-c3ccccc3)c(-c3ccccc3)n(Cc3ccccc3)c2ncn1CCCO | – | inactive
Cc1ccc2nc(C)c3c(c2c1)N(c1ccccc1)CC3 | – | inactive
Cc1cc2oc3ccc(NCCC4CCCN4C)cc3c(=O)c2cc1C (stereo not given) | 8.34% (active) | –

Test system: not listed separately
Assay: nonspecific membrane potential effects, parental HEK293, confirmation, counter-screen for TRPC6 inhibitor project, cell-based, second counter screen (AID 2779;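 active = membrane potential signal moving either way by over 3 SD of the maximum-effect control, in both duplicate plates, meaning non-specific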)
Conditions: parental HEK293 membrane potential dye fluorescence; at 10 µM; maximal acetylcholine challenge after compound addition

Compound | outcome
O=C(NC(Nc1nc2ccc([N+](=O)[O-])cc2s1)(C(F)(F)F)C(F)(F)F)c1ccccc1 | inactive
N=c1c2c(-c3ccccc3)c(-c3ccccc3)n(Cc3ccccc3)c2ncn1CCCO | inactive
Cc1ccc2nc(C)c3c(c2c1)N(c1ccccc1)CC3 | inactive
Cc1cc2oc3ccc(NCCC4CCCN4C)cc3c(=O)c2cc1C (stereo not given) | inactive

Test system: not listed separately
Assay: membrane potential modulation in parental HEK293, confirmation, counter-screen for TRPC6 inhibitor project, cell-based (AID 2780;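 active = membrane potential signal shifting up or down by more than 3 SD of buffer-only wells, on both duplicate plates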;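 for membrane potential signal change: plate controls were buffer EC0 wells for no effect and acetylcholine ECmax wells for full effect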)
Conditions: parental HEK293 membrane potential dye fluorescence; at 10 µM

Compound | membrane potential signal change | outcome
O=C(NC(Nc1nc2ccc([N+](=O)[O-])cc2s1)(C(F)(F)F)C(F)(F)F)c1ccccc1 | 36.6% (active) | –
N=c1c2c(-c3ccccc3)c(-c3ccccc3)n(Cc3ccccc3)c2ncn1CCCO | – | inactive
Cc1ccc2nc(C)c3c(c2c1)N(c1ccccc1)CC3 | -212% (active) | –
Cc1cc2oc3ccc(NCCC4CCCN4C)cc3c(=O)c2cc1C (stereo not given) | 5.47% (active) | –

Target: Short transient receptor potential channel 6 (Mus musculus) (UniProt Q61143)
Sequence (Q61143 whole entry, looked up): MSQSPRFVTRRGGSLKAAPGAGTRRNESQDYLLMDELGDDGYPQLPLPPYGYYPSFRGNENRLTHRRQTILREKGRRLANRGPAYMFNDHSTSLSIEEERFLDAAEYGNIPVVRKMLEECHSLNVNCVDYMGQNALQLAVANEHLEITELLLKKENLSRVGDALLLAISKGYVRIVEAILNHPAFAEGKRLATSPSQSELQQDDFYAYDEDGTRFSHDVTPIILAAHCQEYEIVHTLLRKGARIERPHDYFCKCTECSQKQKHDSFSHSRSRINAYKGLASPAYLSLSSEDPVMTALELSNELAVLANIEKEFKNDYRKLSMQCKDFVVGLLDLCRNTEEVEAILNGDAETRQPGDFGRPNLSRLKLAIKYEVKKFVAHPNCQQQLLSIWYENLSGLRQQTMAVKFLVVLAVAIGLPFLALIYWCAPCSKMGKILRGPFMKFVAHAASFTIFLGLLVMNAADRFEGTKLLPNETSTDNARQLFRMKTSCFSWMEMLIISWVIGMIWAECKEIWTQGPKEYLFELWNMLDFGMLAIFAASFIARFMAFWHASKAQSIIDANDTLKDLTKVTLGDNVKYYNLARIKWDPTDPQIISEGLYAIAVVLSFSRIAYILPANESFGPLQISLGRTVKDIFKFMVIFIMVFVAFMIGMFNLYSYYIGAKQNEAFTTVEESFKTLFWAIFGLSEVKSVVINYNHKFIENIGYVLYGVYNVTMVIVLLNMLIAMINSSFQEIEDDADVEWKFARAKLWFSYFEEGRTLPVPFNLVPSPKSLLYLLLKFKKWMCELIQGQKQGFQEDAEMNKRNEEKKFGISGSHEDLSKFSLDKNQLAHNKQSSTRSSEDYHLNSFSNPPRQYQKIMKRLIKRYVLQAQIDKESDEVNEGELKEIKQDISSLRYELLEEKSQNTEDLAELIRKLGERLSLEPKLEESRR
Assay: mouse TRPC6 channel inhibitors, confirmation, HEK293 cells, membrane potential dye, duplicate (AID 488960;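 active = fluorescence ratio falls more than 5 SD below the full-stimulation control mean, in both duplicate runs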;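 for inhibition: integrated fluorescence ratio of peak minus minimum over baseline after agonist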)
Conditions: ACh-evoked depolarization, at 10 µM; active compounds read high

Compound | inhibition | outcome
O=C(NC(Nc1nc2ccc([N+](=O)[O-])cc2s1)(C(F)(F)F)C(F)(F)F)c1ccccc1 | 93.7% (active) | –
N=c1c2c(-c3ccccc3)c(-c3ccccc3)n(Cc3ccccc3)c2ncn1CCCO | – | inactive
Cc1ccc2nc(C)c3c(c2c1)N(c1ccccc1)CC3 | – | inactive
Cc1cc2oc3ccc(NCCC4CCCN4C)cc3c(=O)c2cc1C (stereo not given) | – | inactive

Target: Short transient receptor potential channel 6 (Mus musculus) (UniProt Q61143)
Assay: mouse TRPC6 channel activators, confirmation, HEK293 cells, membrane potential dye, duplicate (AID 488961;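 active = ratio signal rise beyond 5 SD above unstimulated control wells' mean, seen in both duplicate runs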)
Conditions: HEK293-TRPC6 membrane potential dye fluorescence, FDSS, at 10 µM; active compounds read high

Compound | outcome
N=c1c2c(-c3ccccc3)c(-c3ccccc3)n(Cc3ccccc3)c2ncn1CCCO | inactive
Cc1ccc2nc(C)c3c(c2c1)N(c1ccccc1)CC3 | inactive
Cc1cc2oc3ccc(NCCC4CCCN4C)cc3c(=O)c2cc1C (stereo not given) | inactive
